Assay outcomes as filed in PubChem BioAssay.
S-ASM inh: human S-ASM enzyme inhibition; Potency, µM (top dose mostly 57.5 µM), without a hit: at the top dose activity change, negative = inhibition, most hits filed as inhibitors; placental ASM, HMU-PC fluorogenic substrate, 60 min; P17405; AID 504937; actives 0.006% (n = 340,000); further: potency means the concentration at half of the fitted maximal effect
Target sequence (P17405 47-631 limits assumed): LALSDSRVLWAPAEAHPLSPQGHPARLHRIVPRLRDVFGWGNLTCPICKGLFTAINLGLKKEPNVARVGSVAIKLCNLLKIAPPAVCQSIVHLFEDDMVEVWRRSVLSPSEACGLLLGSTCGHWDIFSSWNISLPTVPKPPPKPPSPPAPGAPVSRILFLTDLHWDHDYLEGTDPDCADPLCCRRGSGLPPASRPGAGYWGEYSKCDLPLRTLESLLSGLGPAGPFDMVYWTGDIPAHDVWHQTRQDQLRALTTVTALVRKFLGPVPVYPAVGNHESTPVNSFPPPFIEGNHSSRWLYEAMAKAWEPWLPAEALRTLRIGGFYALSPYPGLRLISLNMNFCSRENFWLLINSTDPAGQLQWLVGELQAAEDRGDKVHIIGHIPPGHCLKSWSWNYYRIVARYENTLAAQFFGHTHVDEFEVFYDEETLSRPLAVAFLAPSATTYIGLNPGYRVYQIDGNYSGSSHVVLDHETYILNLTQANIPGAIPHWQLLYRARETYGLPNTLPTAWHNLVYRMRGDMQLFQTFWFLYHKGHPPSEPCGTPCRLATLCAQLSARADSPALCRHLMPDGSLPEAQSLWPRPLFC
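Fluorescence read-out (Ex 386 nm, Em 447 nm) after stopping the reaction at pH 10. Enzyme: ASM from human placenta; substrate HMU-PC0, 9 uM final; 60 min, 37 °C. Compound preincubation 10 min, ambient temperature.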
IL-1B inflam inh: inhibitors of inflammasome signaling (IL-1 beta secretion); THP-1 LPS/ATP IL-1B secretion, AlphaLISA, 16 h; hits give low values; activity change, % at 57.5 µM; actives 4.7% (n = 360,000); in the data active means activity change below about -50%; inconclusive means mostly about -30% to -49%; further: on the % scale 0 is the no-effect control and ±100 the full control effect
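THP-1 cells pretreated 1 hr with compounds (up to 57.5 uM final), then stimulated with LPS (250 ng/mL final) plus ATP (1.25 mM final); secreted IL-1B measured by AlphaLISA after 16 hr, decreased signal indicating inhibition.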
TDP1 cell noCPT: qHTS for Inhibitors of human tyrosyl-DNA phosphodiesterase 1 (TDP1): qHTS in cells in absence of CPT | actives 15% (n = 420,000) | DT40 Tdp1-/- hTDP1 cells, no CPT, ATP luminescence, 48 h | Potency, µM (series often up to 46.2 µM), inactives show top-dose activity change, negative = growth inhibition, usual class: inhibitors; further: potency means the concentration at half of the fitted maximal effect; on the % scale 0 is the no-effect control and ±100 the full control effect; nearly all actives have a fitted effect of over 55% in size
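Chicken DT40 Tdp1-/- cells stably complemented with human TDP1 were seeded at 400 cells/well with DMSO in place of 20 nM camptothecin. After compound pinning, cells grew at least 48 hr at 37 °C; viability read by CellTiter-Glo luminescence.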
TGFb inhibitor: inhibitors of TGF-b signaling; HepG2 CAGA-GFP TGF-b/SMAD3 reporter, GFP fluorescence, 18 h; TGF-beta stimulated, 500 pg/mL final; Potency, µM (highest dose often 46.1 µM), without a hit: at the highest dose activity, negative = inhibition, actives largely listed as inhibitors; actives 1.2% (n = 410,000); further: potency means the concentration at half of the fitted maximal effect; on the % scale 0 is the no-effect control and ±100 the full control effect; nearly all actives have a fitted effect of over 65% in size
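HEPG2 CAGA-GFP, 1000 cells/well; 2 h settle, 37 C; cpd via pin tool; TGF-b 500 pg/mL final; 18 h, 37 C; GFP imaging ex488/em500-530; %Activity normalised to -TGF-b and +DMSO controls; CRC fit, curve class.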
HepG2 tox: kills HepG2 cells in TGF-b inhibitor counter-screen; actives 0.76% (n = 410,000); AID 588856; Potency, µM (highest dose often 46.1 µM), without a hit: top-dose activity change, negative = cytotoxicity, usual class: cytotoxic; HepG2 CAGA-GFP viability, ATP luminescence, 18 h; further: potency means the concentration at half of the fitted maximal effect
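HepG2 CAGA-GFP cells (1000/well, DMEM with 1% FBS) received compound, then TGF-beta at 500 pg/mL final, and were incubated 18 hours at 37 degrees C. Viability was read by CellTiter-Glo luminescence. Media-only wells were set as complete cell-killing and DMSO as no toxicity.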
TDP1 cell CPT: growth inhibition of DT40 Tdp1-/-;hTDP1 cells with camptothecin (screen for TDP1 inhibitors); AID 686979; chicken DT40 Tdp1-/-;hTDP1 cells + 20 nM CPT, ATP luminescence, 48 h; Potency, µM (series often up to 46.2 µM), inactives show at the top dose activity change, negative = growth inhibition, usual class: inhibitors; actives 12% (n = 420,000); further: potency means the concentration at half of the fitted maximal effect; on the % scale 0 is the no-effect control and ±100 the full control effect; nearly all actives have a fitted effect of over 55% in size
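Chicken DT40 Tdp1-/- cells stably complemented with human TDP1 were seeded at 400 cells/well in medium containing 20 nM camptothecin, exposed to pin-transferred compounds, and grown at 37 °C for at least 48 hr. Viability was read as ATP luminescence.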
Numbers without * were called inactive; ? = inconclusive; · = not tested or not shown; ! = not confirmed by another sample; [ ] = remark or other dose. In the library only some 19% were active in any assay of this set; here they are far more common. Unless noted, the call rests on the fitted dose curve; in most records, active means well fitted curve in the direction sought with a large enough effect; inconclusive means small, poorly fitted or top-dose-only effect, or another doubt; inactive means no such curve, though single readings can be large; an effect the other way counts as inactive or inconclusive.

SMILES	S-ASM inh	IL-1B inflam inh	TDP1 cell noCPT	TGFb inhibitor	HepG2 tox	TDP1 cell CPT
COc1cc(/C=N/Nc2nc(Nc3ccccc3)nc(-n3nc(C)cc3C)n2)cc(OC)c1OC	-28%	-64*	18µM*	?	-29%	23µM*
CC(=O)OCc1cnc(C)c2oc(=O)c(C(=O)Nc3cccc(F)c3)cc12	·	·	·	32%	-1%	·
O=C(NC1CCOc2ccccc21)c1ccccn1 (stereo not drawn)	2%	-11	-5%	7%	13%	5%
COc1cc(CC(=O)Nc2ccc(S(=O)(=O)NC3=NCCCCC3)cc2)cc(OC)c1OC	4%	7	-5%	20%	1%	-2%
C[C@H](CO)N1C[C@H](C)[C@@H](CN(C)S(=O)(=O)c2cn(C)cn2)Oc2c(NS(=O)(=O)c3ccccc3)cccc2C1=O	1%	0	-10%	-2%	0%	4%
CCn1c(=O)c2sccc2n2c(CCCC(=O)N3CCN(c4cc(Cl)ccc4C)CC3)nnc12	·	·	8.2µM*	?	-11%	12µM*
Oc1ccccc1C(=S)N1CCN(c2cccc(Cl)c2)CC1	-6%	-97*	?	?	-59%	23µM*
CO[C@H]1[C@H](NC(=O)c2ccco2)c2ccccc2C12CCN(Cc1cnc(N(C)C)s1)CC2	·	·	-13%	·	·	4%[9.04 µM]
CCN(CCNC(=O)CCCn1nc(C)n2c(cc3sccc32)c1=O)c1ccccc1	-4%	-3	23µM*	13%	-6%	15µM*
Oc1ccc(NCc2ccc(OCc3ccccc3)cc2)cc1	0%	60	12µM*	16µM*	10µM*!	6.5µM*
CC(C)c1ccc(C2/C(=C(/O)c3ccc(F)cc3)C(=O)C(=O)N2CCCN2CCOCC2)cc1 (stereo not drawn)	-3%	2	-2%	2%	4%	10%
Cc1cc(C)cc(Nc2ncnc3c2nc2n3CCCC2)c1	·	·	9.2µM*	-23%	-11%	9.2µM*
Cc1cc2nc(NCCCO)n(CC(=O)c3cc(C(C)(C)C)c(O)c(C(C)(C)C)c3)c2cc1C	?	-51*	23µM*	?	-28%	16µM*
CC(=O)c1ccc(N2CCN(C(=O)CCS(=O)(=O)c3ccc(C)cc3)CC2)cc1	4%	14	15µM*	-3%	-5%	?
CC(NS(=O)(=O)c1ccc(OCC(=O)Nc2cccc([N+](=O)[O-])c2)cc1)c1ccccc1 (stereo not drawn)	-4%	-4	21µM*	?	-9%	?
CCN(CC)S(=O)(=O)c1ccc(NCC2COc3ccccc3O2)c([N+](=O)[O-])c1 (stereo not drawn)	?	-12	23µM*	?	-3%	16µM*
CCOC(=O)c1c(C)[nH]c(CCC(=O)NCc2cccc(C)c2)c1C	·	·	16µM*	?	-4%	?
COc1ccc(NC(=O)c2oc3ccccc3c2NC(=O)c2cc(=O)c3c(C)cc(C)cc3o2)cc1	·	·	2.9µM*	-2%	3%	?
Cc1ccc(N2C(=O)C3CCC(C)(C2=O)C3(C)C)cc1 (stereo not drawn)	-2%	8	-5%	-10%	18%	3%
CN(N=O)c1ccc(/C=C/c2ccccc2)cc1	·	·	-17%	-2%	-15%	?
O=C(NCCc1ccccc1)N1c2ccccc2Sc2ccccc21	-8%	-11	16µM*	?	-38%	?
O=C(OCC(=O)N(Cc1ccccc1)Cc1ccccc1)c1ccccc1O	-2%	26	?	1%	-9%	18µM*
COC(=O)c1cn([C@H]2C[C@@H](C(=O)N3CCCCCC3)N(Cc3ccsc3)C2)nn1	·	·	-15%	·	·	0%[9.04 µM]
O=C(Nc1ccc(OCC(F)(F)C(F)F)c(C(F)(F)F)c1)c1ccc(Cl)cc1	-7%	-104*	?	?	18µM*	23µM*
O=C(O)C1CCN(C(=O)CSc2nc3ccccc3c(=O)n2Cc2ccccc2)CC1	3%	26	-26%	10%	8%	10%
SMILES	S-ASM inh	IL-1B inflam inh	TDP1 cell noCPT	TGFb inhibitor	HepG2 tox	TDP1 cell CPT
COCCn1c(C)cc(/C=C2/SC(=O)N(C(C)C(=O)OC)C2=O)c1C (stereo not drawn)	31%	-2	26µM*	-18%	-30%	?
COc1ccc(CCC(=O)NCc2nc3cccnc3n2Cc2ccc(C)cc2)cc1	·	·	23µM*	·	-22%	?
Cc1ccc(S(=O)(=O)C(CNC(=O)c2c(F)cccc2F)c2ccco2)cc1 (stereo not drawn)	·	·	23µM*	0%	-16%	?
O=C(NCCCN1CCCC1=O)c1cccc(S(=O)(=O)N2CCN(c3ccc(F)cc3)CC2)c1	-1%	-2	-20%	-5%	-28%	-2%
COc1ccc(-c2n[nH]c3c2C(c2ccccn2)N(C)C3=O)cc1 (stereo not drawn)	·	·	-4%	1%	3%	?
CN1C2CCC1CC(NC(=O)c1cccc(C(F)(F)F)c1)C2 (stereo not drawn)	-1%	-12	0%	-3%	0%	-6%
COc1ccc(-n2c(=O)c3c(c4cc(OC)ccc4n3C)n(CC(=O)NCC3CCCO3)c2=O)cc1 (stereo not drawn)	·	·	?	4%	-10%	-5%
Cc1cc2oc(C(=O)Nc3ccc(S(=O)(=O)N(C)c4ccccc4)cc3)cc(=O)c2cc1C	·	·	-3%	-19%	-1%	-14%
O=C(Cn1c(=O)cnc2ccccc21)Nc1cccc(S(=O)(=O)N2CCCCC2)c1	7%	-7	?	-2%	-16%	?
O=C(C1CC1)N1CCc2cc(S(=O)(=O)N3CCCc4ccccc43)ccc21	-1%	4	15µM*	7%	1%	?
Cc1cccc(NC(=O)CSc2cc(C)c(C#N)c3nc4ccccc4n23)c1	41%	50	12µM*	?	-20%	18µM*
CC12CCC(C(=O)NNc3ccccc3)(C(=O)C1=O)C2(C)C (stereo not drawn)	3%	31	1%	-22%	9%	2%
CCN(CC)S(=O)(=O)c1ccc(Cl)c(NC(=O)c2ccccc2C)c1	2%	-1	23µM*	13%	-1%	?
Cc1cc(=O)n2c(C(=O)Nc3ccc(C(=O)OC(C)C)cc3)c(C(=O)Nc3ccccc3)sc2n1	-11%	21	15µM*	?	-52%	?
COc1ccc(NC(=S)NCc2ccc3c(c2)cc(C)n3C)cc1	-11%	-9	?	0%	-29%	18µM*
CCOC(=O)Cn1cc2c(c1-c1ccc(Cl)cc1)c(=O)n(C)c(=O)n2C	·	·	?	0%	-23%	?
